SMN2 splice up: increases expression of the SMN2 splice variant | HEK293 SMN2-luciferase splicing reporter, luminescence, 30-36 h | Potency, µM (highest dose often 46.1 µM), most hits filed as activators | 210,000 tested, 2.8% active | AID 1458; also: nearly all actives have a fitted effect of over 55% in size
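HEK293 cells carry an SMN2 […]–luciferase reporter in which exon 7 inclusion puts luciferase in frame. Cells were plated 10-12 h before compound addition, then incubated 30-36 h at 37C. ONE-Glo luminescence was read; sodium butyrate at 4.5 mM final served as control.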
ELG1 repair inh: ELG1-dependent DNA repair inhibition; 330,000 tested, 2.3% active; HEK293T ELG1-luciferase reporter, luminescence, 16 h; DNA damage induced by 5-fluorouridine; AID 504467; Potency, µM (top dose mostly 46.1 µM), usual class: inhibitors; also: nearly all actives have a fitted effect of over 55% in size
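Luminescence from the luciferase reporter, measured 30 min after ONE-Glo reagent at room temperature, was the read-out. Beforehand, 2,000 cells per well were exposed for 16 hr at 37 °C to 5-fluorouridine together with compound or vehicle.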
NPC1 promoter act: activates the NPC1 promoter; Huh7 NPC1 promoter luciferase reporter, 24 h; 320,000 tested, 2.4% active; AID 485313; Potency, µM (titrated, usually from 9.22 µM), actives largely listed as activators; also: nearly all actives have a fitted effect of over 60% in size
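Huh7 cells stably carrying NPC1 promoter–luciferase, plated in Opti-MEM with 10% FBS for 2 h, were exposed to compound in DMSO for 24 h at 37 °C; luciferase reagent was added for 10 min and luminescence read.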
ELG1 genotox: inducers of genotoxicity in HEK293T ELG1-luciferase cells | HEK293T ELG1-luciferase reporter, luminescence, 16 h | Potency, µM (series often up to 46 µM), most hits filed as activators | 330,000 tested, 1.3% active; also: nearly all actives have a fitted effect of over 60% in size
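ELG1-luciferase HEK293T cells, 2,000/well; compound pinned in; 16 hr, 37 °C, 5% CO2; ONE-Glo, 30 min RT; luminescence on CCD imager.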
Rab9 prom act: activators of Rab9 promoter; Potency, µM (top dose mostly 9.22 µM), hits mostly activators; AID 485297; 320,000 tested, 2.8% active; Huh7 Rab9 promoter-luciferase reporter, luminescence, 24 h; also: nearly all actives have a fitted effect of over 60% in size
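Luminescence from Amplite-detected luciferase (10 minutes, ambient) reports Rab9 promoter activation. Before that, stable Rab9-luciferase Huh7 cells (1500/well, reduced-serum OP-MEM I plus 10% FBS) were exposed to compound for 24 hours at 37C.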
FLuc modulator: inhibits or activates purified firefly luciferase, miR-21 counter-screen. P08659. purified FLuc, Km substrates, luminescence inhibition. Potency, µM (doses to about 57.5 µM), most hits filed as inhibitors. 360,000 tested, 6.9% active; also: nearly all actives have a fitted effect of over 55% in size
Target sequence (P08659 whole entry, looked up): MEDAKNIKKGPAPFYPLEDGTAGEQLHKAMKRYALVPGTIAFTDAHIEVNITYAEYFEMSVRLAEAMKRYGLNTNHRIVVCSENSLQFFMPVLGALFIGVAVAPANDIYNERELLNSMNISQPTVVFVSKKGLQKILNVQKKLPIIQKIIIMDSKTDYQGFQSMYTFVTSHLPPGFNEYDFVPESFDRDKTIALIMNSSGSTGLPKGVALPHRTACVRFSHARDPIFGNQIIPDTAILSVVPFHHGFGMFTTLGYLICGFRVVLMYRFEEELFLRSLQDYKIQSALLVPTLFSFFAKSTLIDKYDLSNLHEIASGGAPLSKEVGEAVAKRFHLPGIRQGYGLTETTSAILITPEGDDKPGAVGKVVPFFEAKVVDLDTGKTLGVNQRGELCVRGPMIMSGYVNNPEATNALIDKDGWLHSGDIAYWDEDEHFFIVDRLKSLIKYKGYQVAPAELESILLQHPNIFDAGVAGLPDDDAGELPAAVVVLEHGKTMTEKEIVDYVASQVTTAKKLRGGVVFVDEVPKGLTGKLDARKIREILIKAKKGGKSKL
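Purified P. pyralis luciferase, 10 nM final, with Km-level 10 uM D-luciferin and 10 uM ATP in 50 mM Tris acetate pH 7.5, 10 mM Mg acetate, 0.01% Tween-20, 0.05% BSA; 6-point qHTS titration about 60 µM downward; luminescence read.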
Of the large screens only hits and unclear results are named; the others gave an inactive call; ! = repeats disagree. Compounds with a hit are over-represented: about 9.2% of the library has one in this group of screens. Calls follow the shape of the dose curve; as a rule, active = well fitted curve in the direction sought with a large enough effect; inconclusive = small, poorly fitted or top-dose-only effect, or another doubt; inactive = no such curve, though single readings can be large; an effect the other way counts as inactive or inconclusive.

CCOc1ccc2nc(N3C(=O)CNC3=S)sc2c1	ELG1 repair inh inconclusive, NPC1 promoter act 0.71µM, ELG1 genotox 21µM, Rab9 prom act 0.56µM, FLuc modulator 0.85µM (no result: SMN2 splice up)
Cc1ccc(NC(=O)Cc2nnc(SCC(=O)Nc3ccc(N4CCOCC4)cc3)n2C)cc1	FLuc modulator 12µM (no result: SMN2 splice up)
CC1=C([N+](=O)[O-])C(c2ccc(Cl)cc2)NC(=O)N1C (stereo not given)	none (no result: SMN2 splice up)
O=C(/C=C/Nc1ccccc1F)c1cccs1	SMN2 splice up 2µM, ELG1 repair inh inconclusive, NPC1 promoter act inconclusive, ELG1 genotox inconclusive, Rab9 prom act 4µM, FLuc modulator 0.24µM
Clc1cccc(Nc2ncnc3c2cnn3-c2ccccc2)c1	ELG1 genotox inconclusive, FLuc modulator 27µM
O=C(N/N=C/c1ccc[nH]1)c1ccc2c(c1)OCO2	SMN2 splice up inconclusive, ELG1 repair inh inconclusive, ELG1 genotox inconclusive, FLuc modulator 13µM
Cc1cccc(NC(=O)c2ccc3c(Cl)c4c(nc3c2)CCCC4)n1	SMN2 splice up 3.16µM, ELG1 repair inh inconclusive, NPC1 promoter act 1.12µM, ELG1 genotox 2.91µM, Rab9 prom act 0.562µM, FLuc modulator 0.675µM
Cc1csc(SCC(=O)Nc2nncs2)n1	FLuc modulator inconclusive (no result: SMN2 splice up)
Cc1ccc(CNC(=O)c2cc(-c3ccc(C)c(C)c3)nc3ccccc23)cc1	none (no result: SMN2 splice up, ELG1 repair inh, NPC1 promoter act, ELG1 genotox, Rab9 prom act)
Cc1nn(-c2nc3ccccc3s2)c(N)c1-c1ccccc1	SMN2 splice up 7.08µM, ELG1 repair inh inconclusive, NPC1 promoter act 2.51µM, ELG1 genotox inconclusive, Rab9 prom act 2.24µM, FLuc modulator 1.9µM
Cc1ccc(-c2cn3nc(N4CCCC(C(=O)Nc5ccc(F)cc5)C4)sc3n2)cc1 (stereo not given)	FLuc modulator 12µM (no result: SMN2 splice up, ELG1 repair inh, NPC1 promoter act, ELG1 genotox, Rab9 prom act)
Cc1ccc(S(=O)(=O)N2CCCN(C(=O)c3cc4ccccc4[nH]3)CC2)cc1	FLuc modulator 19µM (no result: SMN2 splice up)
CN(C)c1ccc(NC(=O)N2CCOCC2)cc1	SMN2 splice up inconclusive, ELG1 repair inh inconclusive, FLuc modulator 24µM
Cc1nc(NCCO)c2nc(-c3ccccc3)n(CCN(C)C)c2n1	none (no result: ELG1 repair inh, NPC1 promoter act, ELG1 genotox, Rab9 prom act, FLuc modulator)
CC(=O)c1ccc(S(=O)(=O)Nc2ccc(C(=O)NCCCn3ccnc3)cc2)cc1	none (no result: SMN2 splice up)
CCc1ccccc1N(C)S(=O)(=O)c1cc(-c2cc(C)no2)ccc1OC	ELG1 repair inh inconclusive (no result: SMN2 splice up)
Cc1ccc(NC(=O)c2ccc(=O)n(CC(=O)Nc3cc(C)cc(C)c3)n2)cc1	none (no result: SMN2 splice up, ELG1 repair inh, NPC1 promoter act, ELG1 genotox, Rab9 prom act)
CCOC(=O)c1ccc(NC(=O)c2oc3ccc4c(c3c2C)C(=O)CC(C)(CC)O4)cc1 (stereo not given)	none (no result: ELG1 repair inh, NPC1 promoter act, ELG1 genotox, Rab9 prom act)
COc1ccc(S(=O)(=O)Nc2ccc(-c3ccc(N4CCCC4)nn3)cc2)cc1F	none (no result: SMN2 splice up, ELG1 repair inh, NPC1 promoter act, ELG1 genotox, Rab9 prom act)
CNC(=S)Nc1cccc(-c2cnc3ccccc3n2)c1	ELG1 repair inh inconclusive, NPC1 promoter act inconclusive, ELG1 genotox inconclusive, Rab9 prom act inconclusive, FLuc modulator 16.9µM (no result: SMN2 splice up)
Cc1ccc(CNC(=O)C2CCN(c3ncnc4c3nc3n4CCCCC3)CC2)cc1	none (no result: SMN2 splice up, ELG1 repair inh, NPC1 promoter act, ELG1 genotox, Rab9 prom act)
O=C(N/N=C/c1ccco1)c1cc(-c2ccc3ccccc3c2)n[nH]1	FLuc modulator 19µM
CCOC(=O)c1[nH]c2cc(OC)c(OC)cc2c1NC(=O)CN1CCN(C)CC1	ELG1 genotox 21µM (no result: SMN2 splice up)
O=C(c1ccc(Cl)cc1)N1CCC(O)(CSc2ccc(Cl)cc2Cl)CC1	ELG1 repair inh inconclusive
COc1ccc2nc(NC(=O)CSCC(=O)Nc3cc(C)on3)sc2c1	ELG1 repair inh inconclusive, NPC1 promoter act inconclusive, ELG1 genotox inconclusive, Rab9 prom act 5µM, FLuc modulator 17µM (no result: SMN2 splice up)
OCc1cn(-c2ccccc2)nc1-c1ccc(Br)cc1	ELG1 repair inh inconclusive, NPC1 promoter act inconclusive, ELG1 genotox inconclusive, Rab9 prom act inconclusive, FLuc modulator 17µM (no result: SMN2 splice up)
COc1cc(C(=O)Oc2cccc(Nc3ncnc4ccccc34)c2)cc(OC)c1OC	ELG1 repair inh 2.91µM, FLuc modulator inconclusive
Brc1ccc(-c2nnc(-c3ccccc3Br)o2)cc1	SMN2 splice up 14µM, ELG1 repair inh inconclusive, NPC1 promoter act 1.1µM, ELG1 genotox 2.9µM, Rab9 prom act 0.71µM, FLuc modulator 1.3µM
Cc1nc(Nc2ccc(S(N)(=O)=O)cc2)sc1C(=O)Nc1ccccc1	none
Cn1c(SCC(=O)Nc2ccc(N3CCOCC3)cc2)nnc1C1CC1	FLuc modulator inconclusive (no result: SMN2 splice up)
O=C(O)c1ccccc1-c1ccccc1C(=O)c1ccccc1	none (no result: ELG1 repair inh, NPC1 promoter act, ELG1 genotox, Rab9 prom act, FLuc modulator)
CCn1cc(S(=O)(=O)Nc2cc(C(=O)OC)ccc2C)cn1	none (no result: SMN2 splice up)

Source: PubChem (National Center for Advancing Translational Sciences (NCATS))
